MITF inh: human MITF inhibition, primary screen; O75030; AlphaScreen MITF homodimerization, bead proximity signal; inhibition, % at 2.6 µM; 650,000 tested, 0.91% active; in the data active = inhibition above about 50%
TEAD-YAP inh: TEAD-YAP interaction inhibition | 640,000 tested, 1.4% active | HEK-TIYL cells, TEAD-Gal4/YAP UAS-luciferase luminescence | inhibition, % at 9.12 µM | AID 1259422; in the data active = inhibition above about 32%
GPR151 activ: activates the human receptor GPR151; Q8TDV0; PathHunter beta-arrestin GPR151 cells, luminescence; activation, % at 11.2 µM; 650,000 tested, 1% active; AID 1508602; in the data active = activation above about 4.9%
FBW7 act: human FBW7 E3 ligase activation, primary screen | 650,000 tested, 0.13% active | AlphaScreen FBW7–phospho-cyclin E peptide binding, activator screen | AID 1259310 | normalized activity (activation), % at 26.1 µM | Q969H0; in the data active = normalized activity above about 1.9%;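 note: purified mutant Fbw7 with reduced substrate affinity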
Target sequence (Q969H0 whole entry, looked up): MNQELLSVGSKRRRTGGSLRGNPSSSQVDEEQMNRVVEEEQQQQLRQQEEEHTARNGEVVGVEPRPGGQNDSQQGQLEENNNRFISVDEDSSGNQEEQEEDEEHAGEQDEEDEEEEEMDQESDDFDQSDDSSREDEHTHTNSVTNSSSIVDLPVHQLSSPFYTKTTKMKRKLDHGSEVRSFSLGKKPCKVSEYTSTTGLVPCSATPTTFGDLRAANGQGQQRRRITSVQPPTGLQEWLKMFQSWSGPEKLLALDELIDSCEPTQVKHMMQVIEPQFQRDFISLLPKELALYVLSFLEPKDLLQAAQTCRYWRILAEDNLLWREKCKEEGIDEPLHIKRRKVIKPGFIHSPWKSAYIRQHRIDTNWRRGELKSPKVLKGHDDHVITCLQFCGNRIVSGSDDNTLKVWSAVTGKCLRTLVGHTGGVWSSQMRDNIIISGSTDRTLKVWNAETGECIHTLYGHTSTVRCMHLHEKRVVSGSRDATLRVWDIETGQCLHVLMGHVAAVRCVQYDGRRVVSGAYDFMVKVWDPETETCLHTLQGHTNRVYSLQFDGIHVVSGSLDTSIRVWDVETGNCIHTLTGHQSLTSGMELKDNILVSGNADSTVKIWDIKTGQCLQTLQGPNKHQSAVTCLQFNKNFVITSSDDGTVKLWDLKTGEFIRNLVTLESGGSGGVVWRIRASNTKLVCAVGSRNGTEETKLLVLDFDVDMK
Hits are given with their value; 0 = inactive. A selection: hits, their analogues and other compounds. The true share with any hit is near 3.4%.

SMILES | MITF inh | TEAD-YAP inh | GPR151 activ | FBW7 act
COc1ccc(N2CCN(C(CNC(=O)c3ccccc3F)c3cccnc3)CC2)cc1 (configuration not stated) | 0 | 0 | 0 | 0
COC(=O)CCCNc1nncc(-c2ccc3c(c2)OCO3)n1 | 0 | 35 | 0 | 0
Fc1ccc(CN2CCC(N3CCN(Cc4ccccc4)CC3)CC2)cc1 | 0 | 0 | 0 | 0
CNCC#CCOc1ccc(OC)cc1 | 0 | 0 | 0 | 0
COc1ccc2c(c1)CC(C(=O)Nc1nc3ccc(-c4cn[nH]c4)cc3s1)CO2 (configuration not stated) | 0 | 0 | 0 | 0
c1ccc(Nc2nc(Nc3ccc(N4CCOCC4)cc3)c3ncn(-c4ccsc4)c3n2)nc1 | 0 | 37 | 0 | 0
Cc1ccc(NSc2ccccc2[N+](=O)[O-])cc1 | 0 | 56 | 0 | 0
COc1cc2nc(-c3ccc(C(=O)NC4CC4)cc3)nc(Nc3ccc(Oc4ccccc4)cc3)c2cc1OC | 0 | 35 | 0 | 3.7
COc1ccc(-c2cc(C(F)(F)F)c3nc(OC(C)C(C)=O)oc3n2)cc1OC (configuration not stated) | 0 | 80.8 | 0 | 0
CC(=O)N1C(=S)NC(=O)/C1=C/c1cc2cc(C)ccc2nc1N1CCOCC1 | 0 | 38 | 0 | 0
COc1cccc(-c2cc(C(N)=O)on2)c1OC | 0 | 0 | 0 | 0
Cc1ccccc1CSc1nc(-c2cccs2)ccc1C#N | 0 | 53 | 0 | 0
O=C(CCNC(=O)Oc1ccccc1)NC1CCCCC1 | 0 | 0 | 0 | 1.9
COc1cccc(CNc2cccc(F)c2)c1OC | 0 | 0 | 0 | 0
Cc1cccc(C)c1NC(=O)C(c1ccccc1)N(C)C(=O)CCc1cc(C(C)(C)C)c(O)c(C(C)(C)C)c1 (configuration not stated) | 0 | 0 | 0 | 0
O=C(/C=C/Nc1cccc(Br)c1)c1cccs1 | 0 | 0 | 0 | 0
CCN(CC)c1ccc2nc3c4ccccc4c(=O)cc-3oc2c1 | 0 | 34 | 0 | 0
Cc1ccc(C)c(C(=O)COC(=O)c2ccc(NC(=O)c3ccc([N+](=O)[O-])cc3)cc2)c1 | 0 | 0 | 0 | 0
O=[N+]([O-])c1cc(CN2CCN(c3cccc(C(F)(F)F)c3)CC2)c2cccnc2c1O | 100 | 0 | 0 | 0
CC(C)/C=C1/CCCc2c1[nH]c1ccccc1c2=O | 0 | 42 | 0 | 0
Nc1nc(Nc2cnccn2)nc2c1ncn2-c1ccsc1 | 0 | 43 | 0 | 0
CC(=O)c1ccc(NC(=O)c2ccccn2)cc1 | 0 | 87 | 0 | 0
CCc1ccc(CN2CCN(C3CCCC3)CC2)cc1 | 0 | 0 | 0 | 0
Cc1ccc2nc(-c3cc(N)ccc3O)oc2c1 | 0 | 0 | 0 | 0
O=C(CNC(=O)c1ccco1)NCc1ccc(F)cc1 | 0 | 0 | 0 | 0
SMILES | MITF inh | TEAD-YAP inh | GPR151 activ | FBW7 act
CC(=O)N(Cc1ccc(F)cc1)C1=C(NCc2ccccc2)C(=O)c2ccccc2C1=O | 0 | 59 | 0 | 0
CSc1ccccc1NC(=O)/C=C/c1ccc([N+](=O)[O-])o1 | 0 | 56 | 0 | 0
O=C1NC2(CCN(C(=O)c3nccc4ccccc34)CC2)Nc2ccc(Cl)cc21 | 0 | 78 | 0 | 0
O=C(Nc1ccc(S(=O)(=O)N2CCC(c3nc4ccccc4[nH]3)CC2)cc1)c1ccccc1F | 0 | 40 | 0 | 0
Cn1c(Nc2nc(NCCc3ccc(O)cc3)c3ncn(C4CCCCC4)c3n2)nc2ccccc21 | 0 | 35 | 0 | 0
Cc1sc(NC(=O)c2ccc(S(=O)(=O)N(C)c3ccccc3)cc2)nc1-c1ccccc1 | 0 | 0 | 0 | 0
CN(C)c1nc2c(c(=O)[nH]c(=O)n2C)n1CCO | 0 | 0 | 0 | 0
Cc1ccc(/C=C2/SC(=S)N(CO)C2=O)o1 | 85 | 0 | 0 | 0
CCOC(=O)c1cc(C(C)C)sc1NC(=O)/C=C/C(=O)O | 0 | 45 | 0 | 0
N#CC1=C(N)Oc2cc(N)ccc2C1c1ccc(Br)cc1 (configuration not stated) | 0 | 0 | 0 | 0
Cn1cc(-c2ccc(Nc3ncc4ccc(-c5cnn(CCN6CCOCC6)c5)cc4n3)cc2)cn1 | 0 | 50.8 | 0 | 0
Cc1ccc(C2=CC(c3ccc(F)c(Br)c3)n3c(nc4ccccc43)N2)cc1 (configuration not stated) | 0 | 52 | 0 | 0
COc1cc(Nc2nccn3c(-c4ccco4)cnc23)cc(OC)c1OC | 0 | 57 | 0 | 0
CC(C)CNC(=O)CN1C(=O)C2CC=CCC2C1=O (configuration not stated) | 0 | 0 | 0 | 0
Cc1ccc(OCCN2CCNCC2)c(Br)c1 | 0 | 0 | 0 | 0
OCCC1CN(Cc2cccc3nonc23)CCN1CCc1ccccc1 (configuration not stated) | 0 | 0 | 0 | 0
c1ccc(CC2CCN(Cc3cn4ccccc4n3)CC2)cc1 | 0 | 0 | 0 | 0
CC(=O)c1c(C)[nH]c(C(=O)OCc2csc(-c3ccccc3)n2)c1C | 0 | 32 | 0 | 0
Cn1c(-c2ccccc2)c(C(C[N+](=O)[O-])c2ccco2)c2ccccc21 (configuration not stated) | 0 | 54.4 | 0 | 0
O=C(CCc1ccccc1)NN1C(=O)CCC1=O | 0 | 0 | 0 | 0
Nc1ccc2nc(-c3ccccn3)[nH]c2c1 | 0 | 0 | 0 | 0
C=CCc1ccccc1OCC(O)Cn1c(CO)nc2ccccc21 (configuration not stated) | 0 | 0 | 0 | 0
CCN(CC)c1ccc(Nc2nc(-c3c(C)nc4ccccn34)cs2)cc1 | 0 | 0 | 0 | 0
CNC(=O)c1ccc2cnc(Nc3ccc(-n4cnc(N5CCOCC5)n4)cc3)nc2c1 | 0 | 55 | 0 | 0
CCOC(=O)C1CCN(C(=O)Cn2c(=O)oc3cc(Cl)ccc32)CC1 | 0 | 0 | 0 | 0
SMILES | MITF inh | TEAD-YAP inh | GPR151 activ | FBW7 act
COc1cc(Nc2nccn3c(-c4cccc(C(C)=O)c4)cnc23)cc(OC)c1OC | 0 | 54 | 0 | 0
COc1ccc(CN(Cc2cccnc2)C(=O)c2cc3ncccn3n2)cc1OC | 0 | 0 | 0 | 0
COc1ccc(C2C=C(c3ccc(Cl)cc3)Nc3nnnn32)cc1OC (configuration not stated) | 0 | 0 | 0 | 0
N=c1sccn1CC(=O)Nc1ccc(I)cc1 | 0 | 0 | 0 | 0
CCOC(=O)N1CCN(C(=O)c2sc3nc(C)cc(C)c3c2-n2cccc2)CC1 | 0 | 0 | 0 | 0
C=CCNc1ncnc2scc(-c3ccccc3)c12 | 0 | 38 | 0 | 0
CN(C)S(=O)(=O)N=C1C=CC(=NS(=O)(=O)N(C)C)C=C1 | 55 | 0 | 0 | 0
Cc1cc2cc(CNC(=O)c3cc(Cl)ccc3[N+](=O)[O-])ccc2[nH]1 | 0 | 0 | 0 | 0
COc1ccc(C)cc1NC(=O)NCCNc1cc(-n2nc(C)cc2C)ncn1 | 0 | 51 | 0 | 0
Nc1nc(SCC(=O)Nc2ccc(F)cc2)n[nH]1 | 0 | 0 | 0 | 0
C[C@H](Nc1ccc(C(F)(F)F)cc1[N+](=O)[O-])C(=O)Nc1nc2ccccc2[nH]1 | 0 | 32 | 0 | 0
COc1ccc(C2C=C(c3ccc(C)cc3)Nc3ncnn32)cc1OC (configuration not stated) | 0 | 54 | 0 | 0
COc1cccc(C(=O)Nc2cccc(OC(=O)c3cc(S(=O)(=O)N4CCCCC4)ccc3Cl)c2)c1 | 0 | 47 | 0 | 0

Screening results: PubChem BioAssay, The Scripps Research Institute Molecular Screening Center
